# In PubChem BioAssay (NCATS):
# Results filed as inconclusive are left out. A call without a number means that no potency is given here. Active and inactive are the calls of the source. Calls follow the shape of the dose curve; as a rule, active = well fitted inhibition curve with a large enough effect; inconclusive = small, poorly fitted or top-dose-only effect; inactive = flat fitted curve, though single readings scatter.
# Test system: Zika virus NS2B-NS3 protease
# Assay: Primary screen GU AMC qHTS for Zika virus inhibitors (AID 1347154); also: nearly all actives have a fitted effect of over 70% in size
# Conditions: Zika NS2B-NS3 unlinked protease, AMC fluorogenic substrate; series mostly up to 54.1 µM
# Summary of the method: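 Unlinked Zika NS2B hydrophilic domain–NS3 protease complex at 25 nM in 10 mM Tris-HCl pH 8.0, 0.01% Tween 20, with an AMC peptide substrate. Fluorescence change (340/450 nm) over 15 min at room temperature, normalized to controls, fitted to 4-parameter Hill.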
row,SMILES,Potency
1,CC1(C)CC(=O)c2c(C(F)(F)F)nn(-c3ccc(C(N)=O)c(NC4CCC(OC(=O)CN)CC4)c3)c2C1 (configuration not stated),inactive
2,COC(=O)C1=C(C)NC(C)=C(C(=O)OCCN2CCN(C(c3ccccc3)c3ccccc3)CC2)C1c1cccc([N+](=O)[O-])c1 (configuration not stated),inactive
3,CNC(=O)c1cc(Oc2ccc(NC(=O)Nc3cc(C(C)(C)C)nn3-c3ccc4ncccc4c3)c(F)c2)ccn1,inactive
4,CCC[C@H](NC(=O)C(C#N)=Cc1cccc(Br)n1)c1ccccc1,inactive
5,Nc1nc(Nc2ccc(S(N)(=O)=O)cc2)nn1C(=O)c1c(F)cccc1F,inactive
6,CC(C)(C)c1cc(C(C)(C)C)c(NC(=O)c2c[nH]c3ccccc3c2=O)cc1O,inactive
7,Nc1ccn([C@@H]2CS[C@H](CO)O2)c(=O)n1,inactive
8,C=CC(=O)Nc1cc2c(Nc3ccc(F)c(Cl)c3)ncnc2cc1OCCCN1CCOCC1,inactive
9,COc1ccc(C(=O)CC2(O)C(=O)Nc3c(Cl)ccc(Cl)c32)cc1 (configuration not stated),inactive
10,CN1CCN(c2ccc3nc(-c4c(N)c5c(F)cccc5[nH]c4=O)[nH]c3c2)CC1,inactive
11,CC(C)Nc1cc(C(F)(F)F)cc2nc(NC(=O)c3cccnc3)nn12,inactive
12,O=C(NCCS(=O)(=O)c1ccc(C(F)(F)F)cn1)c1ccc(Cl)cc1,inactive
13,CNC(=O)c1ccc(-c2cnc3ncc(Cc4ccc5ncccc5c4)n3n2)cc1F,inactive
14,NCC(=O)Nc1ccc(-n2nc(C(F)(F)F)cc2-c2ccc3c(ccc4ccccc43)c2)cc1,inactive
15,COc1ccc2c(c1)CC[C@@H](CN(C)CC(=O)O)[C@H]2c1ccccc1,inactive
16,O=C(Nc1nc2cccc(-c3ccc(CN4CCS(=O)(=O)CC4)cc3)n2n1)C1CC1,inactive

row,SMILES,Potency
1,O=c1[nH]c(=O)n(C2CCCO2)cc1F (configuration not stated),inactive
2,O=C(O)c1ccc2c(c1)nc(Nc1cccc(Cl)c1)c1ccncc12,inactive
3,Cn1c(CNc2ccc(C(=N)N)cc2)nc2cc(C(=O)N(CCC(=O)O)c3ccccn3)ccc21,inactive
4,CC(=O)c1c(C)c2cnc(Nc3ccc(N4CCNCC4)cn3)nc2n(C2CCCC2)c1=O,inactive
5,CN[C@H]1CCc2cc(OC)c(OC)c(OC)c2-c2ccc(OC)c(=O)cc21,inactive
6,Clc1cccc(-c2nnnn2Cc2cccnc2)c1Cl,inactive
7,CCOc1ccccc1OCCNC(C)Cc1ccc(OC)c(S(N)(=O)=O)c1 (configuration not stated),inactive
8,CC1COC2(CCN(c3nc(=O)c4cc(C(F)(F)F)cc([N+](=O)[O-])c4s3)CC2)O1 (configuration not stated),inactive
9,c1nc2nc(Nc3ccc(N4CCOCC4)cc3)nc(NC3CCCCC3)c2[nH]1,inactive
10,CNc1nccc(-c2cccnc2Oc2cc(C(=O)Nc3cccc(C(F)(F)F)c3)ccc2C)n1,inactive
11,Cn1c2cc(S(C)=O)sc2c2cnn(Cc3cccc(N)c3)c(=O)c21 (configuration not stated),inactive
12,CCCNC(=O)Nc1ccc(Oc2ncnc3cc(OC)c(OC)cc23)cc1Cl,inactive
13,O=C(c1cncc(Br)c1)N1CCC(N2CCCC2)CC1,inactive
14,Cn1cncc1[C@@](N)(c1ccc(Cl)cc1)c1ccc2c(c1)c(-c1cccc(Cl)c1)cc(=O)n2C,inactive
15,CC(=O)OCCN1C(=O)c2c(C)nc3ccc(S(=O)(=O)N4CCOCC4)cc3c2C1=O,inactive
16,COc1cc(C)c(Sc2cnc(NC(=O)c3ccc(CNC(C)C(C)C)cc3)s2)cc1C(=O)N1CCN(C(C)=O)CC1 (configuration not stated),inactive
